Assay results taken from PubChem BioAssay (NCI).
This is part of a sample that, as a whole, favours compounds with a hit. Of some 83,000 tested, about 20% had one in any assay.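 Single-dose data. Exposure time 48 hours. Values below 10 considered active.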 The source made the active and inactive calls.

Tests used:
Assay in all cases: NCI-60 one-dose screen, 48 h (100 = growth as untreated, 0 = no growth, -100 = all killed)
Conditions in all cases: 10 µM unless noted
T-47D breast = test system: T-47D breast
BT-549 breast = test system: BT-549 breast
MDA-MB-435 melanoma = test system: MDA-MB-435 melanoma
SW-620 colon = test system: SW-620 colon
MCF7 breast = test system: MCF7 breast
HCT-116 colon = test system: HCT-116 colon
HCC-2998 colon = test system: HCC-2998 colon
KM12 colon = test system: KM12 colon

Measured: growth

Cl[C@@H]1CCO[C@H](c2cc3ccccc3c3ccccc23)C1
inactive: T-47D breast 99.5% | BT-549 breast 87.4% | MDA-MB-435 melanoma 101% | SW-620 colon 95.4% | MCF7 breast 97.5% | HCT-116 colon 90.3% | HCC-2998 colon 94.8% | KM12 colon 100%

COc1ccc(-c2coc3c(CO)c(O)ccc3c2=O)cc1
inactive: T-47D breast 61.8% | BT-549 breast 14.2% | MDA-MB-435 melanoma 60.2% | SW-620 colon 83.5% | MCF7 breast 40.8% | HCT-116 colon 19.3% | HCC-2998 colon 29.6% | KM12 colon 60.4%

CC(=O)n1cc(/C=C2\N=C(c3ccc(Cl)cc3)N(c3ccc(S(=O)(=O)Nc4nccs4)cc3)C2=O)c2ccccc21
inactive: T-47D breast 55.3% | BT-549 breast 92.8% | MDA-MB-435 melanoma 77% | SW-620 colon 96.2% | MCF7 breast 49.8% | HCT-116 colon 92.6% | HCC-2998 colon 107% | KM12 colon 69.9%

O=C(Nc1ccc(-n2cc(-c3ccncc3)c(-c3ccc(O)c(Cl)c3)n2)cc1)c1ccc(Cl)c(C(F)(F)F)c1
active: HCT-116 colon 9.26%
inactive: T-47D breast 39.8% | BT-549 breast 14.9% | MDA-MB-435 melanoma 16% | SW-620 colon 26.7% | MCF7 breast 20.9% | HCC-2998 colon 25.9% | KM12 colon 15%

O=C(NCCNc1nccc(-c2c(-c3cccc(O)c3)nc3sccn23)n1)Nc1cccc(C(F)(F)F)c1
active: MDA-MB-435 melanoma -3.01%
inactive: T-47D breast 63.8% | BT-549 breast 41.1% | SW-620 colon 30.3% | MCF7 breast 55.6% | HCT-116 colon 56.8% | HCC-2998 colon 23% | KM12 colon 14%

Nc1nccc2c1ccn2-c1ccc(NC(=O)Nc2cccc(C(F)(F)F)c2)cc1
inactive: T-47D breast 85.1% | BT-549 breast 96.5% | MDA-MB-435 melanoma 96.6% | SW-620 colon 103% | MCF7 breast 86.8% | HCT-116 colon 76.8% | HCC-2998 colon 115% | KM12 colon 75.1%

Clc1ccc2c(NCCNc3nc(Cl)nc4ccccc34)ccnc2c1
active: T-47D breast -63.6% | BT-549 breast -65.6% | MDA-MB-435 melanoma -89.4% | SW-620 colon -77.1% | MCF7 breast -63.8% | HCT-116 colon -96.7% | HCC-2998 colon -64.1% | KM12 colon -76.5%

CC(Cl)(CCl)CS(=O)(=O)c1ccc(Cl)cc1 (centres undefined)
inactive: T-47D breast 113% | BT-549 breast 105% | MDA-MB-435 melanoma 108% | SW-620 colon 103% | MCF7 breast 99.8% | HCT-116 colon 103% | HCC-2998 colon 104% | KM12 colon 108%

OCCOCC(F)(F)F
inactive: T-47D breast 104% | BT-549 breast 97.7% | MDA-MB-435 melanoma 94.4% | SW-620 colon 100% | MCF7 breast 105% | HCT-116 colon 106% | HCC-2998 colon 104% | KM12 colon 113%

CCOc1ccc(Cc2nccc3cc(OCC)c(OCC)cc23)cc1OCC
inactive: T-47D breast 39.1% | BT-549 breast 49.1% | MDA-MB-435 melanoma 60.2% | SW-620 colon 39.1% | MCF7 breast 72.7% | HCT-116 colon 26.5% | HCC-2998 colon 52.2% | KM12 colon 49.3%

NC(=NCCCOc1ccc(F)cc1)Nc1ccc(Cl)c(Cl)c1
inactive: T-47D breast 29.2% | BT-549 breast 91.2% | MDA-MB-435 melanoma 79% | SW-620 colon 60.4% | MCF7 breast 18.1% | HCT-116 colon 45.6% | KM12 colon 76.5%
active: HCC-2998 colon -45.7%

CCCOC(=O)c1ccc([N+](=O)[O-])o1
inactive: T-47D breast 114% | BT-549 breast 127% | MDA-MB-435 melanoma 107% | SW-620 colon 97.2% | MCF7 breast 94.2% | HCT-116 colon 105% | HCC-2998 colon 121% | KM12 colon 101%

CC(C)[C@@H]1NC(=O)[C@]2(C)CSC(=N2)c2ccnc(c2)CNC(=O)C[C@@H](/C=C/CCS)OC1=O
active: T-47D breast -24.6% | MDA-MB-435 melanoma 5.07% | SW-620 colon 4.68% | HCT-116 colon -39.2% | HCC-2998 colon -66.5% | KM12 colon 6.09%
inactive: BT-549 breast 42.7% | MCF7 breast 16.1%

O=[N+]([O-])c1ccc(NS(=O)(=O)c2cc(Cl)ccc2Cl)c2ccccc12
inactive: T-47D breast 56% | BT-549 breast 48% | MDA-MB-435 melanoma 52.3% | SW-620 colon 64.4% | MCF7 breast 46.4% | HCT-116 colon 45% | HCC-2998 colon 32.2% | KM12 colon 40.5%

CCC(C)Nc1ccc(N)cc1 (centres undefined)
active: MCF7 breast 3.94% | HCT-116 colon -34.8% | KM12 colon 8.28%
inactive: T-47D breast 16.2% | BT-549 breast 31.7% | MDA-MB-435 melanoma 12.7% | SW-620 colon 29.9% | HCC-2998 colon 28.4%

C#CC(=O)/C=C/CCCCCCC#CC(=O)CCC(=O)C#CCCCCCC/C=C/C(=O)C#C
inactive: T-47D breast 24.8% | MCF7 breast 21.6% | HCC-2998 colon 63.9% | KM12 colon 49.2%
active: BT-549 breast -15.3% | MDA-MB-435 melanoma -33.6% | SW-620 colon 8.47% | HCT-116 colon -7.8%

COc1cc(NC(C)CCCN2C(=O)c3ccccc3C2=O)c2ncccc2c1OC (centres undefined)
inactive: T-47D breast 66.8% | BT-549 breast 91.2% | MDA-MB-435 melanoma 92.1% | SW-620 colon 84.7% | MCF7 breast 41.8% | HCT-116 colon 84.5% | HCC-2998 colon 124% | KM12 colon 80.2%

C=CCOc1ccc(/C(Cl)=N/N=C(\Cl)c2cc(OC)c(OC)c(OC)c2)cc1
inactive: T-47D breast 47.6% | BT-549 breast 89.5% | MDA-MB-435 melanoma 80.6% | SW-620 colon 68.3% | MCF7 breast 42.8% | HCT-116 colon 70.2% | HCC-2998 colon 75.6% | KM12 colon 67.9%

Cc1cc(N2CCOCC2)nc(N(CCNc2ccnc3cc(Cl)ccc23)Cc2ccco2)n1
active: T-47D breast -6.08%
inactive: BT-549 breast 30.2% | MDA-MB-435 melanoma 26.6% | SW-620 colon 50.5% | MCF7 breast 40.6% | HCT-116 colon 14.5% | HCC-2998 colon 62.9% | KM12 colon 44.8%

FC(F)(F)c1cccc([Si](F)(c2cccc(C(F)(F)F)c2)c2cccc(C(F)(F)F)c2)c1
inactive: T-47D breast 40.4% | BT-549 breast 64.5% | MDA-MB-435 melanoma 95% | SW-620 colon 82% | MCF7 breast 67.1% | HCT-116 colon 15.6% | HCC-2998 colon 99% | KM12 colon 74.8%

COc1ccc(Cl)cc1NC(=O)c1cc2c(n1C)-c1nc(NC(=O)C(C)(C)C)sc1CC2
inactive: T-47D breast 64.5% | BT-549 breast 94.6% | MDA-MB-435 melanoma 102% | SW-620 colon 107% | MCF7 breast 79.4% | HCT-116 colon 85.4% | HCC-2998 colon 118% | KM12 colon 94.8%

CC(C)C1(C(C)C)NC(=O)NC1=O
inactive: T-47D breast 109% | BT-549 breast 111% | MDA-MB-435 melanoma 114% | SW-620 colon 127% | MCF7 breast 101% | HCT-116 colon 98.5% | HCC-2998 colon 102% | KM12 colon 138%

O=C1c2ccccc2OC=C(c2ccccc2)N1CCCCNc1ccc(F)cc1
inactive: T-47D breast 36.3% | BT-549 breast 59.1% | MDA-MB-435 melanoma 108% | SW-620 colon 103% | MCF7 breast 85.6% | HCT-116 colon 59.4% | HCC-2998 colon 104% | KM12 colon 84.4%

O=C(Nc1ccc(-n2cc(-c3ccncc3)c(-c3ccc(O)c(Cl)c3)n2)cc1)Nc1cccc(Cl)c1Cl
inactive: T-47D breast 42.1% | BT-549 breast 59% | MDA-MB-435 melanoma 51.3% | SW-620 colon 73.7% | MCF7 breast 42.2% | HCT-116 colon 36.8% | HCC-2998 colon 70% | KM12 colon 39.1%

CCCCCn1ncc(-c2c(O)c(O)cc3c(O)c(-c4c(C)cc5c(-c6cnn(CCCCC)n6)c(O)c(O)cc5c4O)c(C)cc23)n1
inactive: MDA-MB-435 melanoma 17.1% | SW-620 colon 18.5%
active: T-47D breast -5.48% | BT-549 breast 7.18% | MCF7 breast 4.84% | HCT-116 colon 3.24% | HCC-2998 colon 0.112% | KM12 colon 4.29%

C=C1C(=O)O[C@H]2[C@H]1CC/C(CNC(=O)/C1=C/CC[C@@]3(C)O[C@H]3[C@H]3OC(=O)C(=C)[C@@H]3CC1)=C\CC[C@@]1(C)O[C@@H]21
inactive: T-47D breast 69.8% | BT-549 breast 101% | MDA-MB-435 melanoma 96.4% | SW-620 colon 77.4% | MCF7 breast 75% | HCT-116 colon 82.5% | HCC-2998 colon 105% | KM12 colon 102%

CCN(CC)CC(=O)Nc1c(C)cccc1C
inactive: T-47D breast 107% | BT-549 breast 97.3% | MDA-MB-435 melanoma 104% | SW-620 colon 106% | MCF7 breast 97% | HCT-116 colon 96.1% | HCC-2998 colon 114% | KM12 colon 113%

C=C1C(=O)O[C@H]2[C@H]1CC/C(COC(=O)c1ccc(Br)cc1)=C\CC[C@@]1(C)O[C@@H]21
active: T-47D breast -47% | BT-549 breast -8.16% | MDA-MB-435 melanoma -35.4% | SW-620 colon -47.5% | MCF7 breast -18.5% | HCT-116 colon -84.3%
inactive: HCC-2998 colon 87.3% | KM12 colon 56.2%
